Shown are actives, neighbours in structure and some others; about 4.5% of the full set was active somewhere.
Mdm2-MdmX inh = disrupts the human Mdm2-MdmX interaction | AID 485346 | SaOS-2 split-luciferase Mdm2/MdmX complementation, luminescence | O15151+Q00987 | inhibition, % at 8 µM | 330,000 tested, 3% active;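 active = inhibition of at least 50% at 8 µM in the primary screen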
697 NFkB inh = lowers PMA/ionomycin-induced NF-kB signal in 697 B cells. 330,000 tested, 0.33% active. AID 435022. inhibition, % at 4 µM. 697 B-cell NF-kB luciferase reporter, 16 h; in the data active = inhibition above about 35%
CSC inhib = cancer stem cell inhibition; cancer stem cell-like cells viability, luminescence; inhibition, % at 7.5 µM; 300,000 tested, 1.1% active; in the data active = inhibition above about 75%; tested in HMLE shEcad cells
aSyn UTR inh = MLPCN primary screen, SNCA 5' untranslated region. alpha-synuclein 5'UTR reporter, inhibitor activity. inhibition, % (tested at 7.5 µM). 300,000 tested, 0.82% active; in the data active = inhibition above about 60%;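 also: H4 neuroglioblastoma cells stably carrying SNCA 5'UTR luciferase fusion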
Gli-Sufu antag = antagonists of Gli-Sufu signaling; AID 588413; Sufu-KO-LIGHT fibroblasts, Gli luciferase reporter luminescence; 340,000 tested, 0.74% active; inhibition, % at 5 µM;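 active = inhibition above about 55%, limit read from the data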
Jurkat NFkB inh = lowers PMA/ionomycin-induced NF-kB signal in Jurkat cells; PMA/ionomycin-induced NF-kB luciferase reporter, luminescence; inhibition, % at 4 µM; AID 435003; 330,000 tested, 0.53% active; in the data active = inhibition above about 50%
Large screens that a line does not name were inactive.

CC(C)(CN1CCN(Cc2ccccc2)CC1)NS(=O)(=O)c1ccccc1	CSC inhib 75.8
O=C(NCCCl)Nc1cccc(Br)c1	none
CCOC(=O)N1CCC(N2C(=O)c3ccccc3C2Nc2ccc(S(=O)(=O)N3CCOCC3)cc2)CC1 (stereo not drawn)	none
CS(=O)(=O)N(CC(=O)Nc1c(F)cccc1F)c1ccc(C23CC4CC(CC(C4)C2)C3)cc1	none
O=C(Nc1nc(-c2ccccn2)cs1)c1ccc(Br)s1	CSC inhib 97, Gli-Sufu antag 82
COc1ccc(C(=O)N2CCCC(c3ccccc3)=N2)cc1	none
CC(C)c1ccc(-c2cc(C(=O)N3N=C(C(F)F)CC3(O)C(F)F)c3ccccc3n2)cc1 (stereo not drawn)	CSC inhib 112
CCCC(=O)NC(c1cccs1)c1cc([N+](=O)[O-])c2cccnc2c1O (stereo not drawn)	CSC inhib 105.7 (no result: Mdm2-MdmX inh, 697 NFkB inh, Jurkat NFkB inh)
O=C(Nc1ccc(N2CCOCC2)cc1)c1cn2ccccc2n1	aSyn UTR inh 65.5
COc1cc(OC)cc(-c2cc3ccc(OC)cc3cn2)c1	CSC inhib 93.5 (no result: aSyn UTR inh)
CC1CCCCN1S(=O)(=O)c1ccc(C(=O)Nc2nnc(-c3ccccc3Cl)o2)cc1 (stereo not drawn)	none
CCOC(=O)c1c(C2COc3ccccc3O2)csc1NC(=O)c1ccco1 (stereo not drawn)	none
Nc1ccc(S(=O)(=O)c2ccc(Cl)cc2)cc1	none
CC(C)(C)c1ccc(Oc2ccc(NC(=O)C3CC=CCC3C(=O)O)cc2)cc1 (stereo not drawn)	CSC inhib 79.8
CC1(c2ccc(O)cc2)NC(=O)N(c2ccccc2)N1 (stereo not drawn)	CSC inhib 109
CCOC(=O)[C@H]1[C@H]2COc3ccc(OC)cc3[C@@H]2N2C(=O)c3ccccc3NC(=O)[C@@]12C	none (no result: aSyn UTR inh)
C/C(=N\NC(=O)c1ccncc1)c1ccc(N2CCOCC2)cc1	none (no result: aSyn UTR inh)
O=C1CC(N(CCc2ccccc2)C(=S)Nc2cc(Cl)ccc2Cl)C(=O)N1c1c(Cl)cccc1Cl (stereo not drawn)	CSC inhib 107
Cc1cccc(N2CCN(C(=O)c3ccc4nc(N5CCCCC5)sc4c3)CC2)c1C	CSC inhib 83.6
O=C(Nc1c(C(=O)N2CCOCC2)cnn1-c1ccccc1)c1ccc(F)cc1	none
CC(C)(C)c1cc(C(=O)NNc2ccc(OC(F)(F)F)cc2)n(Cc2ccccc2)n1	CSC inhib 78
CC(=C\C(=O)O)/C(=C/c1ccc(C)o1)C(=O)O	none
O=C(O)CCn1cc(/C=C/C(=O)c2ccc(Cl)cc2)c(-c2ccc(Br)cc2)n1	CSC inhib 105.8 (no result: Mdm2-MdmX inh, 697 NFkB inh, aSyn UTR inh, Jurkat NFkB inh)
CCc1[nH]c(=S)c(C#N)c2c1CCCC2	none
CCOc1ccc(Br)cc1S(=O)(=O)Nc1ccc(Cl)c(S(=O)(=O)N(CC)c2ccccc2)c1	none
CCOC(=O)c1c(CSc2ccccc2)n(C)c2cc(Br)c(OCC(O)CNC(CO)(CO)CO)cc12 (stereo not drawn)	CSC inhib 100 (no result: Mdm2-MdmX inh, 697 NFkB inh, Jurkat NFkB inh)
O=C1Nc2cc(C(=O)N3CCc4ccccc4C3)ccc2S/C1=C\c1ccccc1	CSC inhib 118.3
O=[N+]([O-])c1ccccc1OCCOCCOc1cccc2cccnc12	none
O=C(CCCOc1ccccc1)N1CCCCC1	aSyn UTR inh 70.6
CC(C)(C)c1cc(C(=O)NNc2cc(C(F)(F)F)ccc2Cl)n(Cc2ccccc2)n1	CSC inhib 103
Cc1ncc(C[n+]2csc(CCOC(=O)CC34CC5CC(CC(C5)C3)C4)c2C)c(N)n1	none
CNC(=O)NC(=O)C(C)OC(=O)c1c2c(nc3ccccc13)/C(=C/c1cccs1)CC2 (stereo not drawn)	CSC inhib 94
O=C(CSc1nncc(=O)[nH]1)NC1CCCCC1	none
NC(=Nc1nc(-c2ccccn2)cc2ccccc12)c1ccccn1	Gli-Sufu antag 87 (no result: Mdm2-MdmX inh, 697 NFkB inh, CSC inhib, aSyn UTR inh, Jurkat NFkB inh)
Cc1ccc(CN2CCSc3ccc(C(=O)NCc4ccco4)cc32)cc1	CSC inhib 84
Nc1ncc(Br)cc1S(=O)(=O)NCCc1ccccc1	none
Cc1nc2ccc([N+](=O)[O-])cc2c(=O)n1Cc1ccc(Cl)cc1	none
Cc1ccccc1NC(=O)Nc1nc2ccc(S(C)(=O)=O)cc2s1	none
Cc1ccc2nc(-c3ccc(N)cc3)sc2c1	aSyn UTR inh 90
Cc1ccnc(NC(=O)CCC(=O)c2cccs2)c1	aSyn UTR inh 84
Cc1cc(C(=O)N/N=C/c2cc(Br)ccc2OC(=O)c2ccc(Br)cc2)n[nH]1	aSyn UTR inh 84.0 (no result: Gli-Sufu antag)
CCC1CCCCN1CCCNC(=O)c1ccc(CS(=O)(=O)c2ccc(Br)cc2)o1 (stereo not drawn)	none
Nc1ccc(N=Nc2ccccc2)c2ccccc12	CSC inhib 81
O=C(NCCCN1CCOCC1)c1cc(-c2ccccc2)nc2ccccc12	none
COc1ccc(C)cc1S(=O)(=O)N1CCN(C)CC1c1ccccc1 (stereo not drawn)	none (no result: aSyn UTR inh)
O=c1cc(N2CCCCC2)c(-c2ccccc2)nn1Cc1cccc(Cl)c1	CSC inhib 88
Cc1ccc(CS(=O)(=O)c2ccc(C(=O)N3CCCCC3)cc2[N+](=O)[O-])cc1	none
CCN(Cc1ccccc1)C(=O)CN1C(=O)NC2(CC(C)CC(C)(C)C2)C1=O (stereo not drawn)	none
COc1ccc(Cl)cc1NC(=O)CSc1nnc(C2CC2)n1C	none
COc1ccc(C(=O)Nn2c(SCc3cccc([N+](=O)[O-])c3)nc3ccccc3c2=O)cc1	aSyn UTR inh 66
Cc1oc(/N=C/c2ccccc2)c(C#N)c1C	CSC inhib 99
C[n+]1ccc(C(=O)Nc2ccccc2Cl)cc1	none
CC1(C)COCN1S(=O)(=O)c1ccc(C(=O)Nc2nnc(-c3ccc(Cl)s3)o2)cc1	aSyn UTR inh 92
COc1cccc(Oc2nnnn2-c2ccccc2)c1	none
CCC(=O)NC(c1cccs1)c1cc([N+](=O)[O-])c2cccnc2c1O (stereo not drawn)	CSC inhib 109.3
CCC(C)Sc1nnc(NC(=O)c2ccco2)s1 (stereo not drawn)	none (no result: Mdm2-MdmX inh, 697 NFkB inh, Jurkat NFkB inh)
O=C(O)c1cc(S(=O)(=O)N2CCN(C(c3ccccc3)c3ccccc3)CC2)ccc1Cl	none
NC1=NC2=C(CCCC2)C2(CCCCC2)S1	aSyn UTR inh 77
NC(=O)c1sc2nc(-c3cccnc3)ccc2c1N	none
O=S(=O)(Nc1cccc2ccccc12)N1CCCC1	none
O=C(CCc1ccccc1)NC(c1cccs1)c1cc(Cl)c2cccnc2c1O (stereo not drawn)	aSyn UTR inh 88.2 (no result: Mdm2-MdmX inh, 697 NFkB inh, CSC inhib, Jurkat NFkB inh)
CC(C(=O)Nc1ccc2c(c1)OCCO2)N1Cc2ccccc2C1=O (stereo not drawn)	none
Cc1ccc(NC(=O)c2cc3ccccc3oc2=N)cc1	aSyn UTR inh 82
Cc1ccc(NC(=O)C(=O)Nc2ccccn2)cc1	aSyn UTR inh 71.0
CC(=O)c1ccc(N2CCC(c3cc(-c4ccc(Cl)cc4)n[nH]3)CC2)c([N+](=O)[O-])c1	CSC inhib 101
COC(=O)c1cc2c(n1S(=O)(=O)c1ccc(C)cc1)C(=O)C(=O)c1[nH]cc(C(=O)OCc3ccccc3)c1-2	Gli-Sufu antag 87 (no result: Mdm2-MdmX inh, 697 NFkB inh, CSC inhib, aSyn UTR inh, Jurkat NFkB inh)
COc1ccc(CCn2c(C)cc(C(=O)CSc3nnnn3-c3ccccc3)c2C)cc1	none
Nn1c(SCC(=O)NC2CCCc3ccccc32)nnc1-c1cccs1 (stereo not drawn)	none
O=C(COc1ccc(S(=O)(=O)N2CCOCC2)cc1)NCc1ccccn1	none
